Max response, Potency and outcome data for 33 compounds are collected here from PubChem BioAssay (NCATS).

Inconclusive results are not listed. A number with no mark means an inactive call. Active and inactive are the calls of the source. Calls come from the whole dose curve; as a rule, active = well fitted inhibition curve with a large enough effect; inconclusive = small, poorly fitted or top-dose-only effect; inactive = flat fitted curve, though single readings scatter.

Test [1] has as its system KB-3-1. The test can be described thus: Cytotoxic Profiling of Annotated Libraries Using Quantitative High-Throughput Screening (AID 1296008). Particulars: Five cell lines viability, CellTiter-Glo ATP luminescence, 48-72 h; max response: hits give low values. The essentials:
(§1)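 Cytotoxicity was measured as CellTiter-Glo ATP luminescence, read after 10 min at room temperature. Compound treatment of the cells lasted 48 or 72 hr at 37 degrees Celsius in a qHTS format.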

Test [2] has as its system HaCat. Described as above. Particulars: Five cell lines viability, CellTiter-Glo ATP luminescence, 48-72 h; max response: hits give low values. In short, it runs like this:
as §1

In test [3] the test system is MCC-13. The test can be described thus: qHTS assay to identify novel small-molecules to repurpose for Merkel cell carcinoma treatment (AID 1296009). Note: potency is the fitted concentration of half-maximal effect. The following applies: MCC and control cell lines, CellTiter-Glo viability, 72 h; series mostly up to 46 µM. The essentials: (§2)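 72 hr, 37 degree celsius; NPC 8-pt / MIPE 11-pt dose response; compound pinned in DMSO; CellTiter-Glo, 10 min RT, luminescence; normalized to no-cell and DMSO controls.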

Test [4] concerns MCC-26. The test is described as above. Particulars: MCC and control cell lines, CellTiter-Glo viability, 72 h; series mostly up to 46 µM. The essentials: as §2
Test [5] has as its system MKL-1. The description is as above. Particulars: MCC and control cell lines, CellTiter-Glo viability, 72 h; series mostly up to 46 µM. In short, it runs like this: as §2
Test [6] relates to NIH3T3. The experiment in a line: Cytotoxic Profiling of Annotated Libraries Using Quantitative High-Throughput Screening (AID 1296008). Particulars: Five cell lines viability, CellTiter-Glo ATP luminescence, 48-72 h; max response: hits give low values. In short, it runs like this: as §1
Test [7] deals with HEK293T. The test can be described thus: qHTS assay to identify novel small-molecules to repurpose for Merkel cell carcinoma treatment (AID 1296009). Note: potency is the fitted concentration of half-maximal effect. The following applies: MCC and control cell lines, CellTiter-Glo viability, 72 h; at 44.8 µM (top of the series) unless noted. In short, it runs like this: as §2
Test [8] relates to HACAT. The test is described as above. Particulars: MCC and control cell lines, CellTiter-Glo viability, 72 h; at 44.8 µM (top of the series) unless noted. The essentials:
as §2
% is set by controls: 0 for no effect and ±100 for the full control effect.
Note: nearly all actives have a fitted effect of over 60% in size.

Regarding `C[C@@H]1C(=O)NC2=Nc3cccc(Cl)c3CN21`, in test [1], the max response was -2.45%.

With `COc1cc(N)c(Cl)cc1C(=O)NC1CCN(CCCOc2ccc(F)cc2)CC1OC` (stereo not given), the max response was -1.88% in test [2] and 6.35% in test [1]. For the same compound, the Potency result in test [3], in test [4] and in test [5] was “inactive” each time.

In the case of `CC(C)(C)CC(C)(C)c1ccc(O)c(Cc2ccc(Cl)cc2Cl)c1`, the max response in test [1] is -6.63%.

Consider `COc1cc2c(cc1OC)C(=O)C(CC1CCN(Cc3ccccc3)CC1)C2` (stereo not given), for which the max response was 1.75% in test [1] and -17.7% in test [6]. Moreover, the Potency entry in test [3], in test [4] and in test [5] was “inactive” in each case.

With `CN1CCCC(CC2c3ccccc3Sc3ccccc32)C1` (stereo not given), the max response is 2.06% in test [2] and 7.2% in test [1]. Moreover, the Potency result in test [4] was “inactive”.

For the compound `NC(CO)(CO)CO`, the max response in test [1] is 3.6%; in test [6], -20%. Moreover, the Potency entry in test [3], in test [4] and in test [5] was “inactive” each time.

For the compound `CC1(C)CCC(NC(=O)[C@@H](N)CCC(=O)O)CC1`, in test [1], the max response was 5%.

As to `CCCCOc1cc(C(=O)NCCN(CC)CC)c2ccccc2n1`, the max response in test [2] is 2.41%; in test [1] it was 0.155%. The Potency result in test [3], in test [4] and in test [5] was “inactive” in each case.

With `CNCC[C@@H](Oc1ccccc1C)c1ccccc1`, the values for the max response in test [2] and in test [1] were 1.42% and -7.4%, respectively. In addition, the Potency result in test [3], in test [4] and in test [5] was “inactive” in each case.

As to `CN(C)/N=N/c1nc[nH]c1C(N)=O`, the max response in test [1] was -8.2%. Also, the Potency entry in test [3], in test [4] and in test [5] was “inactive” each time.

Turning to `CCCCCCCCCCCCCCNCCO`, the max response in test [1] is 5.95%. Further, the Potency result in test [3] and in test [4] was “inactive” in each case.

In the case of `N[C@H](CO)C(=O)O`, the max response in test [1] is -2.03%.

`CC(=O)O[C@H]1C[C@@H]2CC[C@@H]3[C@H](CC[C@@]4(C)[C@H]3C[C@H]([N+]3(C)CCCCC3)[C@@H]4OC(C)=O)[C@@]2(C)C[C@@H]1[N+]1(C)CCCCC1`: in test [1], the max response was 1.63%.

Turning to `CN(C(=O)CN(CCO)CC(=O)N(C)C(C)(C)Cc1ccccc1)C(C)(C)Cc1ccccc1`, the max response in test [2] is -0.203%; in test [1], -13.8%. In test [4], the Potency result was “inactive”.

With `CC/C(=C(/CC)c1ccc(O)cc1)c1ccc(O)cc1`, the max response in test [1] was -22.7%; in test [6] it was -25.4%. Besides, the Potency entry in test [3], in test [4] and in test [5] was “inactive” throughout.

Turning to `CNCCC=C1c2ccccc2CCc2ccccc21`, the max response in test [1] is -9.12%.

In the case of `Nc1cc(Cl)c(NC2=NCCN2)c(Cl)c1`, the max response in test [1] is -1.36%.

As to `O=C1CCC(c2ccc(-n3ccnc3)cc2)=NN1`, the max response in test [1] was 11.9%.

Turning to `O=C(O)c1cc2cc(Cc3cccnc3)ccc2o1`, the max response in test [1] is 4.6%.

With `COC(=O)[C@H]1[C@H]2C[C@H]3c4[nH]c5ccccc5c4CCN3C[C@H]2CC[C@@H]1O`, in test [1], the max response was -10.9%.

In the case of `COc1ccc(/C=C/C(=O)c2ccc(OC)cc2OC)cc1`, the max response in test [2] was -62.6%; in test [6], -18.9%.

As for `Oc1ccc(Cl)cc1Sc1cc(Cl)ccc1O`, the max response was 2% in test [2] and -21.9% in test [6]. In addition, in test [4], the Potency result is “inactive”. The Potency in test [5] was 21.1 µM (active).

`CC[C@H](C)C(=O)O[C@H]1CCC=C2C=C[C@H](C)[C@H](CC[C@@H]3C[C@@H](O)CC(=O)O3)[C@H]21`: in test [1], the max response is 3.96%.

In the case of `C[C@H]1[C@H](NC(=O)/C(=N/OC(C)(C)C(=O)O)c2csc(N)n2)C(=O)N1S(=O)(=O)O` (stereo in doubt), the Potency result in test [3], in test [4] and in test [5] was “inactive” in each case.

Regarding `CC(=O)OCC(=O)NCCCOc1cccc(CN2CCCCC2)c1`, in test [7], the compound was classed as inactive. In addition, the Potency entry in test [3], in test [4] and in test [5] was “inactive” each time.

Take `C#C[C@]1(O)CC[C@H]2[C@@H]3CCC4=CC(=O)CC[C@@H]4[C@H]3CC[C@@]21C`: the Potency result in test [3], in test [4] and in test [5] was “inactive” each time.

`c1ccc(-c2ccc(C(c3ccccc3)n3ccnc3)cc2)cc1` (stereo not given): the Potency entry in test [3] and in test [4] was “inactive” in each case.

As to `O=C1OC(c2ccc(O)cc2)(c2ccc(O)cc2)c2ccccc21`, the Potency entry in test [3], in test [4] and in test [5] was “inactive” each time.

Regarding `CCCC(=O)Nc1ccc(OCC(O)CNC(C)C)c(C(C)=O)c1` (stereo not given), the compound was classed as inactive in test [8]. The Potency result in test [3], in test [4] and in test [5] was “inactive” throughout.

Consider `CC1=C(C(=O)O)N2C(=O)[C@@H](NC(=O)[C@H](N)c3ccc(O)cc3)[C@H]2SC1`, for which the call in test [7] was inactive. Also, the Potency entry in test [3], in test [4] and in test [5] was “inactive” in each case.

Consider `CCN(CC)C(=O)N1CCN(C)CC1`, for which the Potency entry in test [3], in test [4] and in test [5] was “inactive” each time.

As to `Cc1ccnc(NS(=O)(=O)c2ccc(N)cc2)n1`, the result in test [8] and in test [7] was inactive. The Potency result in test [3], in test [4] and in test [5] was “inactive” throughout.

For `CO/N=C1\CN(c2nc3c(cc2F)c(=O)c(C(=O)O)cn3C2CC2)CC1CN` (stereo not given), the compound was called inactive in test [8]. The Potency entry in test [3], in test [4] and in test [5] was “inactive” in each case.
